Screen size: about 310,000 compounds; about 14,000 (4.5%) showed an effect of 50% or more. Effects have a minus sign here. This is one part of a sample in which strong results are shown more often than they occur.
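Also: peak tail current of the secondary pulse compared with the same well before compound.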

For this experiment, the target named is human ether-à-go-go-related gene (hERG) potassium channel (human, UniProt Q12809). The experiment can be described thus: primary screen, population patch clamp on CHO cells stably expressing hERG; higher = less effect of the substance.
human ether-à-go-go-related gene (hERG) potassium channel, sequence (Q12809 whole entry, looked up): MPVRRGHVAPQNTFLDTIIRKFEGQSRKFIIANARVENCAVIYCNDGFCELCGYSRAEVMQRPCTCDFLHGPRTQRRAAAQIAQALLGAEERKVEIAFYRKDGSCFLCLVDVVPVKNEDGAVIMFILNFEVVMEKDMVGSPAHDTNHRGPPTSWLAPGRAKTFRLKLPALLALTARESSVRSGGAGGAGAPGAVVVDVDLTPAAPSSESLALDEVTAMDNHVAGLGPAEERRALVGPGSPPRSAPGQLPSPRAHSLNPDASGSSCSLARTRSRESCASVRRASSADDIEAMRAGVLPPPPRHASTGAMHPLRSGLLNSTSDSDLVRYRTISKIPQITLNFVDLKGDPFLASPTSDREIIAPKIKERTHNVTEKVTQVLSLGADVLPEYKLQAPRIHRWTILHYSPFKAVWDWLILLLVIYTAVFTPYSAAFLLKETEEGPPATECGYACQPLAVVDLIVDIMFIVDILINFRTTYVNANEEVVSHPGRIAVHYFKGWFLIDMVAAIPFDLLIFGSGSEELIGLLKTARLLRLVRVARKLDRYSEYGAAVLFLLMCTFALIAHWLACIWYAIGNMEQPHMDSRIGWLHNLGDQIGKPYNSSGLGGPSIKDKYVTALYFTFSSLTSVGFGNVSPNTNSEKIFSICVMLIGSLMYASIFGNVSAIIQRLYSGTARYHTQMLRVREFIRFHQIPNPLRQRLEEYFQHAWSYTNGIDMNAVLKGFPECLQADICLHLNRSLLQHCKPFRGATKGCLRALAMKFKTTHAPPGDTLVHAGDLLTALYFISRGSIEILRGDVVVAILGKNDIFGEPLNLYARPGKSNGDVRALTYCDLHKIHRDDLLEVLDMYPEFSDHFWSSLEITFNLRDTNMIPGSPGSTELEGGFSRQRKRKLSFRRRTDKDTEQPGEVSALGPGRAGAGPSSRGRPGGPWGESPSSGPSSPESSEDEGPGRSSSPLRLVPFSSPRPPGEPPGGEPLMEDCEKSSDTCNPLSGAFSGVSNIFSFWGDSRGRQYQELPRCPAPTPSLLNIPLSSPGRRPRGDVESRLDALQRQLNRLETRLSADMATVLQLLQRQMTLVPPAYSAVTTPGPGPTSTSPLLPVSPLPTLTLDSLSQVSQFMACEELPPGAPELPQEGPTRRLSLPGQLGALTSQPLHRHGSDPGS
For `CCCCNC(=O)C1CCN(c2nc(C)cc(C)n2)CC1`, the “hERG current change (%, negative = inhibition) at 10uM” value stood at 17%. For the molecule `C/C(=N\O)c1c(O)cc(-c2ccccc2)n(-c2ccccc2)c1=O`, the “hERG current change (%, negative = inhibition) at 10uM” value is listed as 8.56%. `Cc1ccccc1NC(NC(=O)OCCn1c([N+](=O)[O-])cnc1C)C(Cl)(Cl)Cl` (stereo not drawn): the “hERG current change (%, negative = inhibition) at 10uM” value stood at 2.42%. In the case of `CNC(=O)CCn1nc(-c2ccc(C)cc2)c2ccccc2c1=O` it was -8.28%.

Turning to `COc1cc(N/C=C2\CC(=O)NC(C)=C2C#N)cc(OC)c1OC`, the “hERG current change (%, negative = inhibition) at 10uM” value is given as 19.6%.

With `CCSc1nnc(NC(=O)COc2ccc(Cl)cc2)s1`, the “hERG current change (%, negative = inhibition) at 10uM” value is given as 24%. As for `COc1ccc2c(c1)CC/C(=C/c1ccncc1)C2=O`, the “hERG current change (%, negative = inhibition) at 10uM” value is reported as -55.2%.

`COc1ccc(-n2c(C)cc(C(=O)CN3CCCCC3)c2C)cc1`: the “hERG current change (%, negative = inhibition) at 10uM” value turned out to be 1.6%. Turning to `CC(=O)Oc1ccc(C(=O)Nc2ccccc2C(=O)Nc2cccc(C(=O)O)c2)cc1`, the “hERG current change (%, negative = inhibition) at 10uM” value is recorded as 13%. With `CCCCC(=O)N/N=C/c1ccc(-c2ccc([N+](=O)[O-])cc2)o1`, the “hERG current change (%, negative = inhibition) at 10uM” value is -21.9%. Consider `O=C(CN1CCN(S(=O)(=O)c2ccc(F)cc2)CC1)Nc1cc(C(F)(F)F)ccc1Cl`, for which the “hERG current change (%, negative = inhibition) at 10uM” value is listed as -4.15%. With `COc1cccc(NC(=O)COc2c(F)c(F)c(C(F)(F)F)c(F)c2F)c1`, the “hERG current change (%, negative = inhibition) at 10uM” value is listed as 8.02%.

Regarding `COc1ccc(CCNC(=O)CSc2n[nH]c(N)n2)cc1OC`, the “hERG current change (%, negative = inhibition) at 10uM” value is reported as 30.1%. In the case of `O=C(CCCOc1ccccc1)N1CCc2ccccc2C1` it was 0.877%; in that of `CCOc1ccccc1N1CCN(C(=S)Nc2ccc(S(=O)(=O)Nc3ncccn3)cc2)CC1`, -3.73%. As for `CCc1nnc(NC(=O)c2cc(C)oc2C)s1`, the figure is -10%; as for `O=C(Nc1ccc(O)cc1)c1cc(S(=O)(=O)N2CCCC2)ccc1Cl`, -14.9%; as for `CC(NC(=O)c1ccc(S(=O)(=O)N(C)C)cc1)c1ccc(-n2ccnc2)cc1` (stereo not drawn), -74%. In the case of `c1ccc(-n2c(-c3ccncc3)nnc2N2CCOCC2)cc1` it was 16.9%; in that of `CN(C)N1C(N)=C(C#N)C(c2cccc(Cl)c2)C2=C1CCCC2=O` (stereo not drawn), -26.2%; in that of `N#Cc1ccc(CSc2nnc(COc3ccccc3)n2-c2ccccc2)cc1`, -52.3%. For `CCOC(=O)/C=C/[C@H]1CCc2cccc(Cl)c2O1`, the “hERG current change (%, negative = inhibition) at 10uM” value is given as 9.23%. As for `CCCCc1cc(=O)oc2c(C)c(OCC(=O)N3CCC(C(N)=O)CC3)ccc12`, the figure is -16.7%; as for `C=CCn1c(=O)n(C(=O)OCC)c2cc(Br)ccc21`, -50.2%; as for `Cc1ccsc1CN(C)C(=O)CN1C(=O)NC(c2ccccc2)(c2ccccc2)C1=O`, -21.5%. Consider `COc1ccc(OCC(O)CN(CC(O)COc2ccc(OC)cc2)c2cccc(O)c2)cc1` (stereo not drawn), for which the “hERG current change (%, negative = inhibition) at 10uM” value was 2.41%. In the case of `Nn1c(SCC(=O)Nc2c(F)cc(F)cc2Br)nnc1C1CCCCC1` it was 3.21%; in that of `CCN1C(=O)C2C(C1=O)N1C(c3cccs3)C3C(=O)N(CC)C(=O)C3N1C2c1cccs1` (stereo not drawn), 15.7%. In the case of `CCCCN(CCCNC(=O)c1ccc(CS(=O)(=O)c2ccc(OC)cc2)o1)Cc1ccccc1`, the “hERG current change (%, negative = inhibition) at 10uM” value is -67.4%. Consider `CCN1CCN(Cc2ccc(NC(=O)c3cc(NC(=O)c4cncc(-c5cccs5)c4)cc(OC)c3)cc2C(F)(F)F)CC1.O=C(O)C(F)(F)F`, for which the “hERG current change (%, negative = inhibition) at 10uM” value turned out to be 9.85%.

With `CCN(CC(=O)NCc1cccs1)C(=O)CCCOc1ccc(C(C)(C)C)cc1`, the “hERG current change (%, negative = inhibition) at 10uM” value is on record as -52.6%. Regarding `CC[C@@H]1C(=O)OC[C@@H]1CC1=CN=C[NH+]1C.O=[N+]([O-])[O-]`, the “hERG current change (%, negative = inhibition) at 10uM” value was found to be 15.7%. As for `CCC(C)n1c(-c2cccs2)nc2nc3ccccc3nc21` (stereo not drawn), the figure is -4.95%; as for `COc1ccc(OC)c(C(C(=O)NC2CCCCC2)N(C(=O)c2snc(C(N)=O)c2N)c2ccccc2OC)c1` (stereo not drawn), 14.8%. In the case of `FC(F)(F)c1ccccc1CN1CCCC(N2CCN(c3ccccc3)CC2)C1` (stereo not drawn) it was -0.712%. As for `C=CCn1c(SCC(=O)Nc2ccc(C(=O)OC(C)C)cc2)nnc1-c1cccs1`, the figure is 5.07%; as for `COc1cc(CN2CCC(n3nccc3NC(=O)c3ccccc3OC)CC2)ccc1F`, -76.7%; as for `COc1ccc(-n2c(COc3ccc(C)cc3)nnc2SCc2ccc(C#N)cc2)cc1`, -29.6%. As for `CCn1cnc2cc(NCc3cccc(OC)c3O)ccc21`, the “hERG current change (%, negative = inhibition) at 10uM” value is -5.91%. In the case of `Cc1[nH]n(-c2ccc([N+](=O)[O-])cc2)c(=O)c1C=NCCc1c[nH]c2ccccc12`, the “hERG current change (%, negative = inhibition) at 10uM” value came to 13.2%. In the case of `CCc1nc2ccc(C(=O)NCCc3ccc(OC)c(OC)c3)cc2nc1CC` it was -0.0865%; in that of `N#C/C(=C/Nc1ccccc1)c1ccsc1`, 7.85%. In the case of `CCOc1ccc(OCCC(=O)N(CC)CC(=O)Nc2c(F)cccc2F)cc1` it was -60.2%; in that of `CCOc1cccc2cc(-c3csc(NC(=O)CCC(=O)NCCN4CCCCC4C)n3)c(=O)oc12` (stereo not drawn), -34.9%; in that of `COCCNC(=O)C(OC(=O)C1=Cc2ccccc2OC1)C(C)C` (stereo not drawn), 10.3%. In the case of `C=CCn1cc(C(=O)NCCOC)c(=O)c2cc(S(=O)(=O)N(CC)CC)ccc21` it was -13.9%. Regarding `CCCc1cc(-n2cnc3ccccc32)n2c(nc3ccccc32)c1C#N`, the “hERG current change (%, negative = inhibition) at 10uM” value is listed as -50.1%.

Consider `CCn1cc(CN2CCCC(C(=O)c3sccc3C)C2)cn1` (stereo not drawn), for which the “hERG current change (%, negative = inhibition) at 10uM” value is -27.3%. In the case of `CC(C)(C)NCC(O)COc1ccccc1C(=O)CCc1ccccc1.Cl` (stereo not drawn) it was -69.9%; in that of `O=C(c1ccc(F)cc1)C1CCN(C(=O)Nc2ccc(F)cc2)CC1`, -71.7%.

On to `O=C(O)CCC(=O)N1N=C(c2cccs2)CC1c1cccc([N+](=O)[O-])c1` (stereo not drawn), for which the “hERG current change (%, negative = inhibition) at 10uM” value turned out to be 20%. In the case of `CCc1cc(S(=O)(=O)N2CCN(C(=O)c3ccco3)CC2)ccc1OC`, the “hERG current change (%, negative = inhibition) at 10uM” value was determined as 1.76%. In the case of `CN(C)CC(O)COc1ccc(C(C)(C)c2ccc(OCC(O)CN(C)C)cc2)cc1.Cl` (stereo not drawn) it was 12.5%. As to `Br.C=CCn1c(=N)n(CC(=O)c2ccccc2)c2ccccc21`, the “hERG current change (%, negative = inhibition) at 10uM” value is -23.9%. As for `Cc1ccc(C(=O)NCc2ccncc2)cc1S(=O)(=O)N1CCCCC1`, the figure is -30.5%; as for `COc1ccc(CC(=O)NNc2ncnc3c2cnn3-c2ccc(C)cc2)cc1OC`, 10.5%; as for `CCCCC(=O)Nc1ncc2c(n1)CC(C)(C)CC2=O`, -5.63%. As to `COc1ccc(CNC(=O)CN(Cc2ccccc2Cl)C(=O)c2csnn2)cc1`, the “hERG current change (%, negative = inhibition) at 10uM” value is recorded as -34.8%.

As to `CC(C)(C)OC(=O)N1CCN(C(=O)c2[nH]cnc2C(=O)Nc2ccon2)CC1`, the “hERG current change (%, negative = inhibition) at 10uM” value is recorded as 9.6%.

For `CCOC(=O)N1CCC(NC(=O)C2CCCN(C(=O)N3CCOc4ccccc43)C2)CC1` (stereo not drawn), the “hERG current change (%, negative = inhibition) at 10uM” value amounted to 3.21%. In the case of `COC(=O)C[C@H]1c2cc(F)ccc2S(=O)(=O)N1c1ccccc1` it was 8.82%. In the case of `Cc1cc(OC(=O)c2cccs2)ccc1C(C)C` it was 12.1%; in that of `C[C@]12CCC3C(CC[C@H]4CC(O)CC[C@]34C)C1CC/C2=N/O` (stereo partly drawn), 13.3%; in that of `O=C(NNC1CC(=O)N(c2ccc3c(c2)OCCO3)C1=O)c1ccc(Cl)cc1` (stereo not drawn), 10.1%. In the case of `O=C(CSc1nnc2n(C3CCCCC3)c(=O)c3ccccc3n12)OC1CCCCC1` it was -4.92%; in that of `Cc1ccc(OCC(O)CN2CCN(CC(O)COc3ccc(C)cc3)CC2)cc1` (stereo not drawn), -63.9%.

In the case of `Cc1cccc(NC(=O)CN2CCN(C(=O)CNC(=O)Cc3cccc4ccccc34)CC2)c1C`, the “hERG current change (%, negative = inhibition) at 10uM” value is given as -57.4%. In the case of `O=C(c1ccc(OC2CCN(Cc3ccccc3O)CC2)cc1)N1CCCCC1` it was 3.29%; in that of `COc1ccc(OC)c(C2=Nn3c(nnc3-c3ccncc3)SC2)c1`, -24.3%. As for `CCOC(=O)c1cnc2c(C)cccc2c1NCc1ccco1`, the figure is -67.9%; as for `CCCOc1ccc(C(=O)ON=C2CCN(C)CC2)cc1.Cl`, -9.07%; as for `CCOC(=O)c1cccc(C(=O)Oc2ccccc2)n1`, 14.6%.

As to `CN1CCN(C(=O)c2ccc(CSc3nc4ccncc4n3Cc3ccc(F)cc3)cc2)CC1`, the “hERG current change (%, negative = inhibition) at 10uM” value is reported as 0.727%.

Regarding `O=C(CCCOc1ccc(Cl)cc1Cl)NCCCn1ccnc1`, the “hERG current change (%, negative = inhibition) at 10uM” value is -62.5%. As for `CC1CCc2nn(CC(=O)NCCCN3CCCC3=O)cc2C1` (stereo not drawn), the “hERG current change (%, negative = inhibition) at 10uM” value is 10.2%.

Take `Cc1cc(C(=O)CCl)c(C)n1CCc1ccc(F)cc1`: the “hERG current change (%, negative = inhibition) at 10uM” value is on record as 27.2%. As for `Cn1c(=O)c2c(nc(SCCN3CCCCC3)n2Cc2ccc(Cl)cc2)n(C)c1=O`, the figure is -72.3%; as for `O=C(COc1ccccc1)NCC(=O)N1CCCCCC1`, 7.21%; as for `Cc1ccc(CNc2ncc(-c3ccc4c(c3)OCO4)n2C)cc1.O=C(O)C(=O)O`, -59%. In the case of `C=CCn1c(SCC(=O)N2CCOCC2)nnc1C(C)NC(=O)c1ccccc1` (stereo not drawn), the “hERG current change (%, negative = inhibition) at 10uM” value is listed as 13.4%. With `CN1CCN(C2=Nc3cc(F)ccc3Cc3ccccc32)CC1`, the “hERG current change (%, negative = inhibition) at 10uM” value is on record as -35.7%. In the case of `C[C@]12CS(=O)(=O)C[C@H]1SC(=S)N2c1ccccc1` it was -0.916%; in that of `COc1cc(/C=C2\SC(=S)N(CCC(=O)Nc3ccc(O)cc3)C2=O)cc(OC)c1OC`, 11.9%; in that of `O=C(CN(Cc1ccccc1F)C(=O)c1csnn1)NCc1ccc2c(c1)OCO2`, -22%.

These data come from paper PMC4336329 (PLoS ONE, 2015).
